High-throughput results (PubChem)
Hits are enriched below; roughly 12% of the tested compounds scored in any of these assays.
G9a inh – qHTS Assay for Inhibitors of Histone Lysine Methyltransferase G9a. G9a H3K9 monomethylation, AlphaScreen, 2 h. Potency, µM (doses to about 102 µM), without a hit: at the highest dose activity, negative = inhibition, hits mostly inhibitors. actives 8.8% (n = 350,000); note: potency is the fitted concentration of half-maximal effect; % is set by controls: 0 for no effect and ±100 for the full control effect; nearly all actives have a fitted effect of over 75% in size
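Quantitative HTS format: methyltransferase activity on a biotin-tagged H3K9 peptide is measured by AlphaScreen, using a rabbit anti-monomethyl-H3K9 antibody with streptavidin donor and anti-IgG acceptor beads. Final levels are 20 nM enzyme, 500 nM peptide, 20 uM SAM; 2 h RT.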
HP1b binding inh – HTS for Inhibitors of HP1-beta Chromodomain Interactions with Methylated Histone Tails; Potency, µM (top dose mostly 114 µM), for the others: at the top dose activity change, negative = inhibition, actives largely listed as inhibitors; Chromobox protein homolog 1 (Homo sapiens), P83916; actives 0.56% (n = 390,000); AID 540317, 2011; AlphaScreen HP1-beta / biotin-H3K9me3 peptide binding; note: potency is the fitted concentration of half-maximal effect; nearly all actives have a fitted effect of over 70% in size
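HP1-beta protein (50 nM final) preincubated 30 min at room temperature with biotinylated H3(1-18)K9me3 peptide (50 nM) in PBS pH 7.4, 0.01% Tween-20, then compound added for 30 min. AlphaScreen streptavidin donor/nickel chelate acceptor beads (10 ug/mL final), 30 min dark, luminescence read.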
BAZ2B inh – qHTS Assay for Inhibitors of BAZ2B; Bromodomain adjacent to zinc finger domain protein 2B (Homo sapiens), Q9UIF8; AlphaScreen BAZ2B-H3K14Ac peptide displacement; actives 4.4% (n = 360,000); AID 504333, 2011; Potency, µM (series often up to 114 µM), inactives show at the top dose activity change, negative = inhibition, actives largely listed as inhibitors; note: potency is the fitted concentration of half-maximal effect; % is set by controls: 0 for no effect and ±100 for the full control effect; nearly all actives have a fitted effect of over 60% in size
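In this displacement format the biotinylated H3(5-23) peptide acetylated at Lys14 serves as ligand at 50 nM, with BAZ2B at 50 nM in PBS pH 7.4 containing 0.01% Tween-20. Donor and acceptor beads are 10 ug/mL final.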
PI5P4K alpha inh – qHTS for Inhibitors of phosphatidylinositol 5-phosphate 4-kinase (PI5P4K); actives 1.2% (n = 330,000); PI5P4Kalpha enzyme, ADP-Glo luminescence, 60 min; active compounds read low; Phosphatidylinositol 5-phosphate 4-kinase type-2 alpha (Homo sapiens), P48426; max response, %; AID 652105, 2013; active = max response of -50% or lower; inconclusive = between -30% and -50%; inactive = -30% or higher; note: value at the top dose of about 77 µM; % is set by controls: 0 for no effect and ±100 for the full control effect
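Single end-point luminescence (ADP-Glo) quantified ADP from PI5P4Kalpha turnover; ATP 5 microM final, 1 h at RT, 0.1% CHAPS and 0.28 mM EGTA in HEPES pH 7.4.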
PLK1 PBD block – qHTS for Inhibitors of PLK1-PDB (polo-like kinase 1 - polo-box domain): Primary Screen; actives 2.8% (n = 360,000); Plk1 PBD binding of FITC phosphopeptide, fluorescence polarization; Potency, µM, without a hit: max response, negative = inhibition, hits mostly inhibitors; note: potency is the fitted concentration of half-maximal effect; series mostly up to about 57 µM; % is set by controls: 0 for no effect and ±100 for the full control effect; nearly all actives have a fitted effect of over 65% in size
JMJD2A Tudor – qHTS Assay for Inhibitors of JMJD2A-Tudor Domain | Potency, µM (doses to about 114 µM), inactives show at the top dose activity change, negative = inhibition, hits mostly inhibitors | AlphaScreen JMJD2A-Tudor / H3K4me3 peptide binding | actives 4.4% (n = 390,000); note: potency is the fitted concentration of half-maximal effect; % is set by controls: 0 for no effect and ±100 for the full control effect; nearly all actives have a fitted effect of over 50% in size
Target sequence (O75164 whole entry, looked up, the tested form may be a part): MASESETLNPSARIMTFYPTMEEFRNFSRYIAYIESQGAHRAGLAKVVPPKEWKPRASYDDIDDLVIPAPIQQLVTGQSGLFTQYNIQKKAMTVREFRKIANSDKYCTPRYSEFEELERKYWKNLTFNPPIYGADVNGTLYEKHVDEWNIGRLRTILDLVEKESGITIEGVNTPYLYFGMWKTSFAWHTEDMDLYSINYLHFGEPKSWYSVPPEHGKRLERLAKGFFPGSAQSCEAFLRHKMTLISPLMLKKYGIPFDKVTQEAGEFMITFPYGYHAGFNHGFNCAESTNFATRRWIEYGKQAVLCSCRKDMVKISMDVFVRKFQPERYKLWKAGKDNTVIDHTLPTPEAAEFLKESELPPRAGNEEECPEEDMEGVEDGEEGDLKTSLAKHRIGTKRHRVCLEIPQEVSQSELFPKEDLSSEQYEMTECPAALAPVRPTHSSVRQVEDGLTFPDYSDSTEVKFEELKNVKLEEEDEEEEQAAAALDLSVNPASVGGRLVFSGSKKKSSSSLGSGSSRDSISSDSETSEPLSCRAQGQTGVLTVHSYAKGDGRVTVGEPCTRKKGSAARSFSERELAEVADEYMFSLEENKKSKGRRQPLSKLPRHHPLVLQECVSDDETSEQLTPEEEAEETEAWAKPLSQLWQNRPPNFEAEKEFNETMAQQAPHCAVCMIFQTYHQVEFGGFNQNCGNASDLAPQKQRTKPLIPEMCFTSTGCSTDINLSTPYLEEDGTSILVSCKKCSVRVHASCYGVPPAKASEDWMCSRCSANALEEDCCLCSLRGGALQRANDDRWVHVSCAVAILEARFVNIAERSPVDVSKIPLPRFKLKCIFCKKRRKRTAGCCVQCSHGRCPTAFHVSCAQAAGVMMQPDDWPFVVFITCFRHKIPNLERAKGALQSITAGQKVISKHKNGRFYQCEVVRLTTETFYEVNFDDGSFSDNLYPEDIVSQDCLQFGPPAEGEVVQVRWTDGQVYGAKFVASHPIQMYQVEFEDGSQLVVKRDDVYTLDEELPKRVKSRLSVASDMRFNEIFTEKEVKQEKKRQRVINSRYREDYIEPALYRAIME
Numbers without * were called inactive; ? = inconclusive; nt = no result shown; [ ] = another dose, or the depositor's remark. Unless noted, calls come from the whole dose curve; as a rule, active = well fitted curve in the direction sought with a large enough effect; inconclusive = small, poorly fitted or top-dose-only effect, or another doubt; inactive = no such curve, though single readings can be large; an effect the other way counts as inactive or inconclusive.

SMILES	G9a inh	HP1b binding inh	BAZ2B inh	PI5P4K alpha inh	PLK1 PBD block	JMJD2A Tudor
COc1ccc(NC(=O)C2CCN(c3cc(C)nc4c(-c5ccc(Cl)cc5)c(C)nn34)CC2)cc1	-4.6%[59 µM]	28.2%	-4.1%	nt	nt	-7.4%
COc1ccc(NCN2C(=O)CCC2=O)cc1	?	-19.2%	-3.8%	-6.3	23.8µM*	-20.6%[11.4 µM]
O=C(NN=C1CCCC1)c1ccc(Cl)cc1	-5.1%	46.4%	?	0.7	-7.4%	-6.7%
COc1ccc(C(=O)Nc2ccccc2C(=O)N2CCOCC2)cc1Br	nt	24.8%[57 µM]	-3.8%	-4.3	26.7µM*	-3.7%
O=C(c1cccc(Cl)c1)N1CCC(c2nc3ccccc3o2)CC1	0.2%[59 µM]	37.2%	-2.8%	nt	nt	4.0%
O=C(NCCO)c1ccc2nc(-c3ccco3)c(-c3ccco3)nc2c1	1.41µM*	44.7µM*	?	-16.1	16.8µM*	22.4µM*
COc1ccc(C(=O)n2nnc3ccccc32)cc1OC	44.7µM*	56.4%	5.2%	-12.2	9.47µM*	-6.9%
Cc1ccc(NC(=O)/C(C#N)=C/c2cc(C)n(-c3ccc(F)cc3)c2C)cc1C	17.0%[59 µM]	32.9%	2.7%	nt	nt	-10.1%
Cc1c(N=C2SCC(=O)N2/N=C/c2ccccc2Cl)c(=O)n(-c2ccccc2)n1C	?	-7.1%	-26.2%	6.5	-22.3%	-19.2%
CCOC(=O)/C(C)=N/NC(=O)c1cccc([N+](=O)[O-])c1	2.8%	20.2%	-9.1%	7.2	1.5%	3.0%
S=c1[nH]nc(-c2ccc(Cl)cc2)n1/N=C/c1cccs1	nt	19.4%	-9.7%	0.0	-19.0%	-18.5%
COc1ccc(-c2nc(CN3CCC(C(=O)NCC4CCCO4)CC3)c(C)o2)cc1OC (configuration not stated)	19.3%	2.0%	-3.7%	-2.1	21.2µM*	-22.9%
CCc1cc2c(=O)c(-c3nc4ccccc4[nH]3)coc2c(CN2CCCCC2C)c1O (configuration not stated)	nt	50.2%	-13.4%	3.4	-7.8%	-32.4%
Cc1ccc(Cl)cc1N1CCN(CCCNC(=O)Cn2ncc3c([nH]c4ccccc43)c2=O)CC1	-5.4%[59 µM]	17.4%	-2.2%	nt	nt	-15.5%
CSc1ccc(CCNC(=O)Cn2ccc3cc(S(=O)(=O)N4CCCCCC4)ccc32)cc1	-25.3%[59 µM]	21.4%	-20.1%	nt	nt	-0.3%
COc1ccccc1NS(=O)(=O)c1ccc2oc(SC)nc2c1	4.9%	33.6%	-14.3%	5.5	0.2%	1.0%
O=C(NC(=S)Nc1nc2c(s1)CSc1ccccc1-2)c1ccccc1	3.55µM*	-18.5%	?	-4.2	-15.4%	-30.6%
CC1=NN(C(N)=S)C(=O)C1N=Nc1ccc([N+](=O)[O-])cc1 (configuration not stated)	79.4µM*	?	-34.1%	-23.5	-6.9%	?
COC(=O)CN1CCN(C(c2ccccc2)c2ccccc2)CC1	56.2µM*	27.6%	7.8%	nt	-6.0%	-23.1%
C#CC(C)(C)NS(=O)(=O)c1cc(-c2nnc(Nc3ccc(C)cc3)c3ccccc23)ccc1C	6.7%[59 µM]	35.1%	-2.5%	nt	nt	-7.1%
O=C(Nc1ccccn1)Nc1cccs1	56.2µM*	16.5%	?	nt	-1.9%	-18.2%
COc1ccc(-c2nnc3ccc(SCC(=O)N4CCCC4)nn23)cc1	50.1µM*	43.0%	9.1%	-3.4	-2.4%	-8.5%
CCOc1ccc(NC(=O)Nc2ccc(Br)cn2)cc1	-11.4%	32.2%	-0.4%	-10.0	0.2%	10.5%
COc1cc(NC(=O)c2cc([N+](=O)[O-])ccc2NC(=O)CN2CCN(c3ccccn3)CC2)cc(OC)c1	nt	-18.9%	-3.3%	-4.9	-7.6%	-27.8%
S=c1nn[nH]c2ccccc12	nt	-13.1%	nt	-5.9	26.7µM*	11.2µM*
O=[N+]([O-])c1cccc(/C=N/n2cnnc2)c1O	14.7%[59 µM]	48.1%	-6.6%	?	-12.4%	-16.0%
